Here are results for 87 molecules from PMC4336329 (PLoS ONE, 2015).

Out of some 310,000 compounds screened, about 14,000 (4.5%) showed an effect of 50% or more. Effects have a minus sign here. For the sample, strong results were picked, then their nearest neighbours and some compounds at random.
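Further: peak tail current of the secondary pulse compared with the same well before compound.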

The target of this experiment is human ether-à-go-go-related gene (hERG) potassium channel (human, UniProt Q12809). The experiment is described as follows: primary screen, population patch clamp on CHO cells stably expressing hERG; higher = less effect of the substance.
Chain of human ether-à-go-go-related gene (hERG) potassium channel (Q12809 whole entry, looked up): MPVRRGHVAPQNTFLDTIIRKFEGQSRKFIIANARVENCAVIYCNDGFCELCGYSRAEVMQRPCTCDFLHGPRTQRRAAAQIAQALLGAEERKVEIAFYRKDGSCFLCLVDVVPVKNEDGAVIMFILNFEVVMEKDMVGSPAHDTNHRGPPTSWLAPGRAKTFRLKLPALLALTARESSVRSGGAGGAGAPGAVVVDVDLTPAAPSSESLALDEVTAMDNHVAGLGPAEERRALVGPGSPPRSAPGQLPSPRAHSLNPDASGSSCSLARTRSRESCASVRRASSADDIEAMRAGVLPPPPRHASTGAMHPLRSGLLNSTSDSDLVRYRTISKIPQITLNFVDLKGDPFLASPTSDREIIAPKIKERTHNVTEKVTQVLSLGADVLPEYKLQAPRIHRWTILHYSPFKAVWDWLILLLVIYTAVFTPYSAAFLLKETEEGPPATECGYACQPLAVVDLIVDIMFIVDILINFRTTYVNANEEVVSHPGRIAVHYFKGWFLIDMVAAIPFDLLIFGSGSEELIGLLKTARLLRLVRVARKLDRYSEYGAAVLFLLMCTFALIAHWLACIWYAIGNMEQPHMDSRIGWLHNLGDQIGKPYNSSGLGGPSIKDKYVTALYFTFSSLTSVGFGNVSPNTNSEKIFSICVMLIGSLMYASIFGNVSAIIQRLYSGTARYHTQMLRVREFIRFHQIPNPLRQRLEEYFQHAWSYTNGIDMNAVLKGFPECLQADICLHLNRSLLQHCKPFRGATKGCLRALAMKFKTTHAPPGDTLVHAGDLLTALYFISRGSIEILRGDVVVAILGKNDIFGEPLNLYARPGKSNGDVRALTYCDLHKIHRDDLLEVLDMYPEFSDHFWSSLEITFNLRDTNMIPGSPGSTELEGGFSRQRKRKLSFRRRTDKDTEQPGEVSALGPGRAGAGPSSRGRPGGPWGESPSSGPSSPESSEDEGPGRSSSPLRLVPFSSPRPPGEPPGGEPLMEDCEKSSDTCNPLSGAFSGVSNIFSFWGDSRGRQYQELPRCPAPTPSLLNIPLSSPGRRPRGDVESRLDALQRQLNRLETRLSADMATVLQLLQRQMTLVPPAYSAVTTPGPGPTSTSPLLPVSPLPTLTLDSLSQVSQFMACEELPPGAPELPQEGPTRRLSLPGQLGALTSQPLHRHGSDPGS
Take `Cc1ccccc1C1CCCN(Cc2nc(CC3CC3)no2)C1` (stereo not drawn): the “hERG current change (%, negative = inhibition) at 10uM” value is -12.7%.
With `CC(C)c1cc(C(=O)O)n[nH]1`, the “hERG current change (%, negative = inhibition) at 10uM” value is recorded as 20.3%.
With `COC(=O)c1sccc1NC(=O)Nc1ccccc1F`, the “hERG current change (%, negative = inhibition) at 10uM” value is 13.4%.
For `Cc1ccc(-c2nn(-c3ccccc3Cl)cc2C(=O)NCC2CCCO2)cc1` (stereo not drawn), the “hERG current change (%, negative = inhibition) at 10uM” value came to -0.0276%.
`CN(CC(=O)Nc1ccc(F)cc1)C(=O)COC(=O)C1=COCCO1`: the “hERG current change (%, negative = inhibition) at 10uM” value is listed as -20%.
On to `Cc1cc(C)n(C(C)CC(=O)Nc2ccc3c(c2)OCO3)n1` (stereo not drawn), for which the “hERG current change (%, negative = inhibition) at 10uM” value is recorded as 10.2%.
The same measure for `Cc1ccc(-c2nnc(N3CCCCC3)c3ccccc23)cc1S(=O)(=O)N(C)C`: -27%; for `Cc1ccc(-n2c(C)nnc2SCC(=O)N(C)C2CCS(=O)(=O)C2)cc1` (stereo not drawn): 12.9%; for `COc1ccc(CNC(=O)CN(Cc2ccc(C)cc2)S(=O)(=O)c2ccc(Cl)cc2)cc1`: -50.9%.
The same measure for `CCc1ccc(-c2nc(CN3CCC(C(=O)NCCN(CC)c4ccccc4)CC3)c(C)o2)cc1`: -69.5%.
The same measure for `CCOc1ccc(OCC(=O)Nc2ccc(S(=O)(=O)Nc3cc(C)nc(C)n3)cc2)cc1`: 16.4%.
Consider `O=C(NC1CCCCCC1)C1CCN(S(=O)(=O)c2cnc[nH]2)CC1`, for which the “hERG current change (%, negative = inhibition) at 10uM” value is listed as 8.78%.
Consider `O=C(O)C(=O)O.OC(COCc1cccs1)CN1CCN(c2cccc(Cl)c2)CC1` (stereo not drawn), for which the “hERG current change (%, negative = inhibition) at 10uM” value was -63.8%.
The same measure for `CCCCCSc1cc(OC)c(CCN(C)C)cc1OC.O=C(O)/C=C\C(=O)O`: -57.9%; for `COc1cc(SC)ccc1C(=O)N1CCN(c2ccc(O)cc2)CC1`: -34.2%.
The figure for `Cc1ccc(SC[C@H](C)CN2CC[C@H](NC(=O)OCc3ccccc3)CCC2=O)cc1` is -41.6%; for `CCCCCc1ccc(S(=O)(=O)Nc2cc(C)ccn2)cc1` it is 8.41%.
The figure for `CC1CCCCC1NC(=O)CCCn1c(=S)[nH]c2ccsc2c1=O` (stereo not drawn) is 12.9%; for `Cn1c(=O)c2c(ncn2CC(=O)OCC(=O)Nc2sccc2C(N)=O)n(C)c1=O` it is -10.1%; for `CCOC(=O)C1CCN(c2ncnc3c2cnn3C)CC1` it is 6.3%.
Consider `CC1CN(C)C(C)C/C1=N\Oc1ccc([N+](=O)[O-])cc1.Cl` (stereo not drawn), for which the “hERG current change (%, negative = inhibition) at 10uM” value is on record as -78.6%.
Take `CCc1nn(CCCC(=O)NCc2cc(Br)ccc2OC)c(=O)c2cc3occc3n12`: the “hERG current change (%, negative = inhibition) at 10uM” value is -2.73%.
Regarding `CCOC(=O)c1cnc2c(C)cc(C)cc2c1NCCCN1CCOCC1`, the “hERG current change (%, negative = inhibition) at 10uM” value is recorded as -59.7%.
The figure for `C=CCN=C(C)C1=C(O)CCC1=O` is 16.5%; for `CN(Cc1nccs1)C(=O)C1CCC(=O)N(Cc2ccccc2F)C1` (stereo not drawn) it is -16.1%; for `O=C(Nc1cccc(-n2cccn2)c1)C1CCCN(Cc2cccc(F)c2F)C1` (stereo not drawn) it is -17.8%.
As for `Cc1c(C(=O)NC2=NCCS2)oc2ccccc12`, the “hERG current change (%, negative = inhibition) at 10uM” value was -25.4%.
As for `O=C(CSc1ccc(-c2nc3ccccc3[nH]2)cn1)N1CCN(C(=O)c2ccco2)CC1`, the “hERG current change (%, negative = inhibition) at 10uM” value is recorded as -68.4%.
The figure for `O=C(O)c1ccc(S(=O)(=O)N2CCC3(CC2)CC(=O)c2ccccc2O3)cc1` is 11.5%; for `COc1ccccc1N1CCN(C(=O)CN2C(=O)c3ccccc3C2=O)CC1` it is 11.9%; for `CC1(C)CC(=O)C(C=Nc2cccnc2/N=C/C2=C(O)CC(C)(C)CC2=O)=C(O)C1` it is 14%.
The same measure for `COc1ccc(CNC(=O)C2C3C=CC4(CN(Cc5cccnc5)C(=O)C24)O3)cc1` (stereo not drawn): -16.2%; for `CC(=O)Nc1ccc(S(=O)(=O)N2CCC(c3nc4ccccc4[nH]3)CC2)cc1`: -18.4%; for `Cc1ccccc1OCc1nnc2n1CC(C)S2` (stereo not drawn): 7.43%.
The same measure for `CCCCSc1nnc([C@@H]2CCCN2C(=O)OC(C)(C)C)o1`: -12.2%; for `O=C(CN1CCN(c2ccccc2F)CC1)NCc1ccccc1`: -0.288%.
`Cc1cc2oc(=O)cc(CN3CCC(C)CC3)c2c(C)c1Cl`: the “hERG current change (%, negative = inhibition) at 10uM” value is -2.84%.
The same measure for `COc1ccc(-n2c(=O)[nH]cc(C(=O)Nc3ccc4c(c3)OCCO4)c2=O)cc1OC`: 6.18%; for `Br.O=C(CN1CCCCC1)c1ccc(OC(F)F)cc1`: -69.6%.
The same measure for `O=C(c1cccc(S(=O)(=O)N2CCOCC2)c1)N1CCN(S(=O)(=O)c2cccs2)CC1`: 5.04%; for `COc1ccc(OCC(=O)N/N=C(\C)CC(=O)Nc2cccc([N+](=O)[O-])c2)cc1`: -53.8%.
The figure for `OC(CNC1CCCCC1)c1ccccc1` (stereo not drawn) is 12.1%.
As to `CCCCCCCC(=O)N1c2ccccc2NC(=O)C1CC(=O)Nc1ccc(C(=O)O)cc1` (stereo not drawn), the “hERG current change (%, negative = inhibition) at 10uM” value is recorded as 13.6%.
The figure for `CCOC(=O)N1CCN(CCC(=O)Nc2ccc(Br)cc2)CC1` is -33.2%; for `O=C(C1CCN(c2ccc(N3CCOCC3)nn2)CC1)N1CCN(c2ccc(F)cc2)CC1` it is -47.4%; for `Cc1cc(C)nc(Nc2ccc(N3CCOCC3)cc2)n1` it is -5.99%.
As to `CC(=O)n1cc([C@H]2C=C(C(=O)N3CCOCC3)O[C@@H](OCCCCO)C2)c2ccccc21`, the “hERG current change (%, negative = inhibition) at 10uM” value stood at -17.1%.
The same measure for `COc1ccc(NC(=O)CN2C(=O)NC3(CCCC3)C2=O)cc1`: 13.7%.
The figure for `O=C(Nc1ccnn1C1CCN(C/C=C/c2ccccc2)CC1)c1ccccc1Cl` is -83.8%.
The same measure for `CCn1c(COc2cccc(C)c2)nnc1SCC(=O)Nc1cccc(C(=O)O)c1`: 9.41%.
For the molecule `O=c1cc(Cc2nnc(SCc3ccccc3)n2-c2ccc(Cl)cc2)[nH]c(=O)[nH]1`, the “hERG current change (%, negative = inhibition) at 10uM” value worked out at 0.593%.
The same measure for `Cc1ccc(NC(=O)N(C2=NCC(C)S2)c2ccccc2)cc1` (stereo not drawn): 16.3%; for `CC(CCN1CCOCC1)c1ccccc1` (stereo not drawn): 21.9%.
The figure for `O=C(CN(C(=O)c1csnn1)c1cccc2ccccc12)NC1CCCC1` is -2.34%.
Consider `COc1ccc2c(C)cc(SCC(=O)Nc3cccnc3Cl)nc2c1`, for which the “hERG current change (%, negative = inhibition) at 10uM” value is recorded as 10.3%.
The figure for `CC(=O)Nc1ccc(SCCC2CCCCN2C)cc1` (stereo not drawn) is 7.77%; for `Cc1nc2ncnn2c(N2CCCC(C(=O)Nc3ccc4c(c3)CCC4)C2)c1C` (stereo not drawn) it is -53%; for `Cc1cc(C)cc(OCC(=O)Nc2ccncc2)c1` it is -18.9%.
The figure for `COc1ccc(/C=N/NC(=O)c2c(C)nc3ccc(Br)cn23)cc1OC` is -0.597%.
The figure for `Cc1cc2c(ncn2C)c(NS(=O)(=O)c2ccc(Cl)cc2)c1C` is -1.18%.
With `O=C(NCCc1ccc(Cl)cc1)C1CC(=O)N(CCc2ccccc2)C1` (stereo not drawn), the “hERG current change (%, negative = inhibition) at 10uM” value is -62%.
The figure for `COc1ccccc1N1CCN(CCCCOc2ccc(C)cc2C)CC1.O=C(O)C(=O)O` is -50.3%; for `O=C1c2ccccc2C(=O)c2c1cccc2N1CCOCC1` it is -30.4%.
On to `CCn1ccnc1CN1CCCC(C(=O)c2ccc3cc(OC)ccc3c2)C1` (stereo not drawn), for which the “hERG current change (%, negative = inhibition) at 10uM” value was -70.6%.
With `CC(C(=O)NC(N)=O)N1C(=O)NC(c2ccccc2)(c2ccccc2)C1=O` (stereo not drawn), the “hERG current change (%, negative = inhibition) at 10uM” value is recorded as -14.9%.
The figure for `O=C(CSc1nc2c(sc3ccccc32)c(=O)n1CCCN1CCOCC1)NCC1CCCO1` (stereo not drawn) is -14.3%; for `Cc1cc(C)nc(NS(=O)(=O)c2ccc(N)cc2)n1` it is 12%.
The figure for `COc1ccc(NC(=O)COC(=O)CC2CCCC2)cc1Cl` is -1.21%.
The same measure for `CCCCCCOC(=O)C(C#N)c1nc2ccccc2nc1N1CCOCC1` (stereo not drawn): 1.23%.
On to `COC(=O)c1ccc(NC(=O)C23CC4CC(C2)CC(n2cnc(Cl)n2)(C4)C3)cc1`, for which the “hERG current change (%, negative = inhibition) at 10uM” value is given as -27.3%.
The figure for `Cc1ccccc1NS(=O)(=O)c1ccc(OCCNS(C)(=O)=O)cc1` is -4.01%.
The same measure for `Cc1ccccc1CN(CC(=O)Nc1cccc([N+](=O)[O-])c1)S(=O)(=O)c1ccc(Cl)cc1`: 15.1%; for `COc1ccc(-c2sc(Nc3ccccc3)n[n+]2C)c(C)c1C.[Cl-]`: -1.19%.
The same measure for `CCOC(=O)N1CCN(C(=O)Nc2ccc(Cl)cc2)CC1`: -11.4%; for `CCOc1cc(CNc2nn[nH]n2)ccc1OCC(=O)NC(C)(C)C`: 13.2%.
With `OC(COc1ccc(OCc2ccccc2)cc1)CN1CCCCC1` (stereo not drawn), the “hERG current change (%, negative = inhibition) at 10uM” value is reported as -39.6%.
The same measure for `CCCCN(C)C1CCN(C(=S)Nc2cccc(OC)c2)CC1`: -19.9%; for `COC(=O)c1cc2oc(C)cc2n1CC(=O)N(C)c1ccccc1`: 5.36%; for `COc1cc(Br)c(CN2CCCN(C)CC2)cc1OC`: -0.597%.
As to `O=C1Nc2cc(C(=O)N3CCC(N4CCCCC4)CC3)ccc2S/C1=C\c1ccccc1`, the “hERG current change (%, negative = inhibition) at 10uM” value was -58.3%.
`O=C(c1cc(F)c(F)cc1Cl)N1CCN(CCc2ccccc2)CC1`: the “hERG current change (%, negative = inhibition) at 10uM” value was -71.6%.
On to `CCOC(=O)C1(CCOc2ccccc2)CCN(S(=O)(=O)N(C)C)CC1`, for which the “hERG current change (%, negative = inhibition) at 10uM” value amounted to -1.79%.
The figure for `Cc1ccccc1N1CCN(Cc2nc(Cc3ccccc3F)no2)CC1` is -3.53%; for `CN1C(C(=O)NCc2ccco2)=CC(c2ccc(F)cc2)=NS1(=O)=O` it is -34.2%; for `O=C(CCn1nnc2ccccc21)Nc1nnc(-c2ccccc2F)s1` it is 3.13%.
The figure for `CCOc1ccc(C(=O)CCC(=O)N(CC)CC(=O)NCc2ccc(Cl)cc2)cc1` is -70.3%.
The same measure for `CS(=O)(=O)c1cccc(C(=O)Nc2cccc(-c3nc4ccccc4[nH]3)c2)c1`: -56.7%.
